Our source for the outcome and AC50 values is PubChem BioAssay (EPA / NIEHS).

Where “and” joins values, the source holds several entries; their conditions need not be identical. Identical values can stand only once. Inconclusive results are not listed. Some structures have more than one record in an assay (separate samples or runs), and their calls can disagree. Calls of active or inactive are those of the source. Rule for the calls: active = hit-call score of the fitted dose curve at least 0.9, where 1 is the maximum; inconclusive = response in the unintended direction; inactive = score below 0.9.

A short description of the test: ACEA_ER_80hr: ACEA Biosciences xCELLigence Real-Time Cell Analysis on Estrogen Receptor Agonism for Proliferation (AID 2282667). The note with it: T47D proliferation, impedance (xCELLigence), 80 h. As to the method:
ACEA_ER is a cell-based, single-readout assay that uses T47D, a human breast cell line, with measurements taken at 80 hours after chemical dosing in a 96-well plate, although TO2 (mc0.srcf) used a 384-well plate. Differences in plate size can be ignored given data normalization.ACEA_ER_80hr is one of two assay component(s) measured or calculated from the ACEA_ER assay. It is designed to make measurements of real-time cell-growth kinetics, a form of growth reporter, as detected with electrical impedance signals by Real-Time Cell Electrode Sensor (RT-CES) technology.Data from the assay component ACEA_ER_80hr was analyzed into 1 assay endpoint. This assay endpoint, ACEA_ER_80hr_Positive, was analyzed in the positive analysis fitting direction relative to DMSO as the negative control and baseline of activity. Using a type of growth reporter, measures of the cells for gain-of-signal activity can be used to understand the signaling at the pathway-level as they relate to the gene ESR1. Furthermore, this assay endpoint can be referred to as a primary readout, because this assay has produced multiple assay endpoints where this one serves a signaling function. To generalize the intended target to other relatable targets, this assay endpoint is annotated to the nuclear receptor intended target family, where the subfamily is steroidal.
The xCELLigence system Multi-E-Plate stations were used to measure the time-dependent response to chemicals. Each compound was tested in an eight-point, 1:4 serial dilution series starting at a maximum final concentration of 100 uM. A maximum starting concentration of 0.5% DMSO was present in the 100 uM chemical samples and was diluted along with the test article dilution series. The screen was performed in biological duplicate using two separate, 96-well, E-Plates 96 for each dilution series (n = 2). Positive controls (MG132 and E2) and a negative control (assay media) were tested in quadruplicate on each testing plate. […] Reference compounds were tested with 8 concentrations with 1:5 serial dilutions. All screening was carried out by ACEA Biosciences, Inc. (San Diego, CA). T-47D cells purchased from ATCC were maintained in RPMI1640 media supplemented with 10% characterized fetal bovine serum (FBS). […] Cells were then detached and seeded in E-Plates 96 in assay medium. After overnight monitoring of growth once every hour, compounds were added to […] cells and remained in the medium until the end of the experiment. Cellular responses were then recorded once every 5 min for the first 5 h, and once every hour for an additional 100 h.
In the case of `O=S(=O)(O)C(F)(F)C(F)(F)C(F)(F)C(F)(F)C(F)(F)C(F)(F)F`, the molecule was classed as inactive.

Consider `Nn1cnnc1`, for which the AC50 was 60.3 µM (active).

Take `N#Cc1ccc(N(CC(N)=O)CC(F)(F)F)cc1C(F)(F)F`: the call was inactive.

For `CN(C)CCO`, the call was inactive.

Turning to `CC#Cc1cc(C)nc(Nc2ccccc2)n1`, the molecule was called inactive.

Take `COc1ccc(O)c(C(C)(C)C)c1`: the AC50 is 1.95 µM (active).

With `CCOC(=O)C(O)(c1ccc(Cl)cc1)c1ccc(Cl)cc1`, the outcome was inactive.

Regarding `CC(c1ccc(O)cc1)(c1ccc(O)cc1)c1ccc(O)cc1`, the half-maximal activity concentration (AC50) is 1.54 µM (active).

With `Clc1ccc(C(c2ccccc2Cl)C(Cl)(Cl)Cl)cc1` (stereo not given), the AC50 was 393 nM (active) and 193 nM (active); the outcome was inactive.

For `CC(C)C(=O)OCC(C)(C)C(OC(=O)C(C)C)C(C)C` (stereo not given), the molecule was classed as inactive.

Consider `ClC1=C(Cl)[C@]2(Cl)[C@@H]3[C@H]4C[C@H]([C@@H]5O[C@H]45)[C@@H]3[C@@]1(Cl)C2(Cl)Cl`, for which the AC50 is 50 µM (active).

Consider `CCCCCCOC(=O)c1ccccc1C(=O)OCCCCCC`, for which the molecule was classed as inactive.

Consider `c1cc2ccc3cccc4ccc(c1)c2c34`, for which the outcome was inactive.

Turning to `Clc1ccc(C(Cl)(Cl)Cl)cc1`, the molecule was called inactive.

As to `O=C(O)C(F)(F)C(F)(F)C(F)(F)C(F)(F)C(F)(F)F`, the molecule was classed as inactive.

For the molecule `CO/C=C(/C(=O)OC)c1ccccc1COc1cccc(C(F)(F)F)n1`, the concentration at half-maximal activity (AC50) was 20.2 µM (active).

In the case of `C[C@]12CCC(=O)C=C1CC[C@@H]1[C@@H]2CC[C@@]2(C)[C@H]1CC[C@]2(C)O`, the AC50 was 45.5 nM (active) and 64.3 nM (active) and 5.3 µM (active).

`O=C(O)C(F)(F)C(F)(F)C(F)(F)C(F)(F)C(F)(F)C(F)(F)C(F)(F)C(F)(F)C(F)(F)F`: the molecule was classed as inactive.

As to `CC(C)(c1ccccc1)c1ccc(O)cc1`, the AC50 was 483 nM (active) [middle of 4 runs].

For `C=CC(N)=O`, the call was inactive.

For `Cc1cc(-c2ccc(N)c(C)c2)ccc1N`, the AC50 is 27 µM (active) and 9.92 µM (active).

For `CCCCCCCCCC[N+](C)(C)CCCCCCCCCC`, the molecule was called inactive.

Consider `c1ccc(-c2ccccc2)cc1`, for which the result was inactive.

Take `O=S(=O)(O)C(F)(F)C(F)(F)C(F)(F)C(F)(F)F`: the outcome was inactive.

With `CC(C)(O)C(=O)Nc1ccc([N+](=O)[O-])c(C(F)(F)F)c1`, the AC50 is 38.5 µM (active) and 68.7 µM (active).

For the molecule `Cc1cc(O)ccc1Cl`, the call was inactive.

As to `O=C(NC(=O)c1cc(F)c(F)cc1Cl)Nc1cc(F)ccc1N1CCC(C(=O)O)CC1`, the call was inactive.

Take `ClC(Cl)=C(c1ccc(Cl)cc1)c1ccc(Cl)cc1`: the result was inactive.

As for `Oc1c(Cl)c(Cl)c(Cl)c(Cl)c1Cl`, the result was inactive.

Turning to `Cc1ccc(O)c(C)c1`, the result was inactive.

Regarding `Nc1ccc(-c2ccc(N)cc2)cc1`, the molecule was classed as inactive.

Turning to `CCC(=O)O[C@H]1CC[C@H]2[C@@H]3CCC4=CC(=O)CC[C@]4(C)[C@H]3CC[C@]12C`, the half-maximal activity concentration (AC50) is 176 nM (active) and 243 nM (active) and 917 nM (active).

`CCOP(=S)(OCC)SCSC(C)(C)C`: the molecule was called inactive.

In the case of `CCC(C)(c1ccc(O)cc1)c1ccc(O)cc1`, the AC50 was 285 nM (active) [middle of 4 runs].

As for `C=CC(=O)NCNC(=O)C=C`, the molecule was called inactive.

Turning to `Cc1cccc([N+](=O)[O-])c1`, the result was inactive.

As to `Cc1cc2c3c(c1)C(c1ccccc1)=N[C@@H](NC(=O)c1ccncc1)C(=O)N3CC2`, the call was inactive.

In the case of `O=C(O)C(F)(F)C(F)(F)C(F)(F)C(F)(F)C(F)(F)C(F)(F)C(F)(F)C(F)(F)F`, the result was inactive.

On to `CCC(C)c1cc([N+](=O)[O-])cc([N+](=O)[O-])c1O` (stereo not given), for which the result was inactive.

The AC50 is the concentration giving half of the maximal activity seen.
